In PubChem BioAssay AID2570 (National Center for Advancing Translational Sciences (NCATS), 2010):
Results filed as inconclusive are left out. A number with no mark means an inactive call. Calls follow the shape of the dose curve; as a rule, active = well fitted curve in the direction sought with a large enough effect; inconclusive = small, poorly fitted or top-dose-only effect, or another doubt; inactive = no such curve, though single readings can be large or run the other way.

biological target: Vasopressin V1b receptor (Homo sapiens) (UniProt P47901); assay: Counterscreen Concentration-Response Assay for Antagonists of the Neuropeptide S Receptor: Vasopressin Receptor Calcium Signal Transduction; details: CHO-AVPR1B, vasopressin-stimulated calcium fluorescence, FDSS
Procedure, shortened: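 CHO cells stably expressing human AVPR1B, calcium-dye loaded, were given compound, then stimulated with 60 nM vasopressin in HBSS/0.1% BSA. Peak kinetic fluorescence was normalized to DMSO and no-signal controls; AC50 from Hill fits.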

Sequence of Vasopressin V1b receptor (Homo sapiens) (P47901 whole entry, looked up): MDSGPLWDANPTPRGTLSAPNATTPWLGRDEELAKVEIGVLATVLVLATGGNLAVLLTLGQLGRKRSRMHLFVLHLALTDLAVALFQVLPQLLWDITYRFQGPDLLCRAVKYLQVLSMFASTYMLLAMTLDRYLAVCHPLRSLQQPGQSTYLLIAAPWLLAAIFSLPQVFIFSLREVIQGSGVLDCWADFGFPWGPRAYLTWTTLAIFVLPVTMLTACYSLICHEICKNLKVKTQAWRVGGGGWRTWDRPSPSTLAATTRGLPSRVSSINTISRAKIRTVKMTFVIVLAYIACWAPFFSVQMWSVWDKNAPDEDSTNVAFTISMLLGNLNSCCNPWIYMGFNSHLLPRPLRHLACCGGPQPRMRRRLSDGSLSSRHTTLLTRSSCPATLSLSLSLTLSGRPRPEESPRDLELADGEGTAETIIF

Row | Compound | max response [%]
1 | Cc1c(P(=S)(c2ccccc2)c2ccccc2)c2ccccc2n1Cc1ccccc1 | 0.753
2 | COc1cccc(C2c3c(ncn(-c4cccc(OC)c4)c3=N)Oc3ccc4ccccc4c32)c1 (stereo not given) | -13.6
3 | CCOC(=O)CCC(=O)Nc1ncnc2c1C(c1ccccc1)c1c(ccc3ccccc13)O2 (stereo not given) | -0.278
4 | Cc1c(P(=S)(c2ccccc2)c2ccccc2)[n+]2ccccc2n1C/C=C/c1ccccc1 | 1.44
5 | COc1cccc(C2c3c(ncn(-c4ccc(C#N)cc4)c3=N)Oc3ccc4ccccc4c32)c1 (stereo not given) | -46.5
6 | N=c1c2c(ncn1-c1ccccc1)Oc1ccc3ccccc3c1C2c1ccc2c(c1)CCO2 (stereo not given) | -13.6
7 | COc1ccc(C2c3c(nc(C)[nH]c3=O)Oc3ccc4ccccc4c32)cc1OC (stereo not given) | -25.8
8 | COc1cccc(C2c3c(ncn(-c4ccccc4)c3=N)Oc3ccc4ccccc4c32)c1 (stereo not given) | -8.43
9 | N#CC1=C(NC=NCc2ccccc2)Oc2ccc3ccccc3c2C1c1ccccc1 (stereo not given) | -19
10 | COc1ccc(C2c3ccc(OCc4ccccc4)cc3Oc3ncn(CCN4CCOCC4)c(=N)c32)cc1OC (stereo not given) | -15.2
11 | COc1ccc(C2c3ccccc3Oc3ncn(CCN4CCOCC4)c(=N)c32)cc1OC (stereo not given) | 20.8
12 | COc1cccc(C2c3c(ncn(-c4ccccc4)c3=N)Oc3ccc4ccccc4c32)c1OC (stereo not given) | -5.77
13 | COc1cccc(C2c3c(ncn(-c4ccccc4C(C)(C)C)c3=N)Oc3ccc4ccccc4c32)c1 (stereo not given) | 9.94
14 | COc1cccc(C2C(C#N)=C(NC(=O)NCc3ccccc3)Oc3ccc4ccccc4c32)c1 (stereo not given) | -21.8
15 | COc1ccc(C2c3c(nc(CCc4ccccc4)[nH]c3=O)Oc3ccc4ccccc4c32)cc1OC (stereo not given) | 1.09
16 | COc1ccc(C2c3c(ncn(Cc4ccccc4)c3=N)Oc3ccc4ccccc4c32)cc1OC (stereo not given) | -10.2
17 | N=c1c2c(ccn1CCCc1ccccc1)Oc1ccc3ccccc3c1C2c1ccccc1 (stereo not given) | -23.7
18 | CCOC(=O)CCCC(=O)Nc1ncnc2c1C(c1ccccc1)c1c(ccc3ccccc13)O2 (stereo not given) | -39.8
19 | COc1cccc(C2c3c(ncn(-c4ccc(C(C)(C)C)cc4)c3=N)Oc3ccc4ccccc4c32)c1 (stereo not given) | 17.5
20 | N=c1c2c(ncn1CCN1CCOCC1)Oc1ccc3ccccc3c1C2c1ccccc1 (stereo not given) | 25.9
